High-throughput results: PubChem, The Scripps Research Institute Molecular Screening Center
An excerpt weighted towards active compounds, which were near 3.5% of everything screened.
GPR151 activ: human GPR151 activation. PathHunter beta-arrestin GPR151 cells, luminescence. Q8TDV0. 650,000 compounds, 1% hits. activation, % at 11.2 µM; in the data active means activation above about 4.9%;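 further: 0% = median of compound wells and 100% = cells with positive control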
Target sequence (Q8TDV0 whole entry, looked up): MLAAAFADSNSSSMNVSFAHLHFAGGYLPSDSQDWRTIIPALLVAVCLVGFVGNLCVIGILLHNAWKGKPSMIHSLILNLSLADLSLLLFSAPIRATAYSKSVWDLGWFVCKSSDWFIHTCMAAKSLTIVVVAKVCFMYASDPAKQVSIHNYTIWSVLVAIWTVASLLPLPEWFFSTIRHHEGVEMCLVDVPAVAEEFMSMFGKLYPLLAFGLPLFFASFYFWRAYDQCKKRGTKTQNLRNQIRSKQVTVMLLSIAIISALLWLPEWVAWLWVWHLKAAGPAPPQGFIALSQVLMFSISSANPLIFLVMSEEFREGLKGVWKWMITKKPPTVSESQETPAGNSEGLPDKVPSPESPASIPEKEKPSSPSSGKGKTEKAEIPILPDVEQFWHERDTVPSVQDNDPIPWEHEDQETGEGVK
MITF inh: blocks human microphthalmia-associated transcription factor. O75030. AlphaScreen MITF homodimerization, bead proximity signal. inhibition, % at 2.6 µM. 650,000 compounds, 0.91% hits. AID 1259374; in the data active means inhibition above about 50%;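 further: 0% = vehicle wells with protein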
TEAD-YAP block: TEAD-YAP interaction inhibition. inhibition, % at 9.12 µM. HEK-TIYL cells, TEAD-Gal4/YAP UAS-luciferase luminescence. 640,000 compounds, 1.4% hits; in the data active means inhibition above about 32%;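 further: 0% = median of test compound wells and 100% = reference inhibitor wells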
FBW7 activator: human FBW7 E3 ligase activation, primary screen; normalized activity (activation), % at 26.1 µM; Q969H0; 650,000 compounds, 0.13% hits; AlphaScreen FBW7–phospho-cyclin E peptide binding, activator screen; in the data active means normalized activity above about 1.9%;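 further: purified mutant Fbw7 with reduced substrate affinity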
GPR151 confirm: human GPR151 activation, confirmation screen. GPR151 PathHunter beta-arrestin cells, luminescence, 90 min; % of EA-reagent control over plate median. shares compounds with GPR151 activ. 6,700 tested, under 10 active. activation, % at 11.2 µM;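 active means mean percent activation across replicates above the confirmation screen cutoff of 4.91%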
GPR119 ag: GPR119 activation, counter-screen for GPR151 activators; AID 1508611; activation, % at 11.2 µM; shares compounds with GPR151 activ; 6,700 compounds, 0.3% hits; GPR119 PathHunter beta-arrestin cells, luminescence, 90 min; 0 = compound-well median, 100 = enzyme-acceptor control;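 active means mean percent activation in the counterscreen above 29.09%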;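 further: counterscreen on off-target GPR119 to flag nonselective hits from the GPR151 activator screen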
Numbers without * were called inactive; x = no result given; ! = repeats disagree.

SMILES	GPR151 activ	MITF inh	TEAD-YAP block	FBW7 activator	GPR151 confirm	GPR119 ag
COC(=O)c1c(C)oc2ccc(N(C(=O)c3ccncc3)S(=O)(=O)c3ccc(Cl)cc3)cc12	2	12	4	0	x	x
O=C(Nc1ccc(Nc2nccc(-c3ccc4nc(C5CC5)[nH]c(=O)c4c3)n2)cc1)N1CCCC1	1	39	-16	2	x	x
CCOC(=O)C1=C(C)Nc2nc(SCc3cccnc3)nn2C1c1ccc(OC)cc1 (stereo not drawn)	8.0*	9	-3	0	0	7
COC(CN1C(=O)C(=O)/C(=C(/O)c2ccccc2)C1c1cccnc1)OC (stereo not drawn)	5.9*	0	4	0	1	4
FC(F)(F)c1cccc(CNc2nc(NCCN3CCOCC3)nc3c2ncn3-c2ccsc2)c1	-1	19	2	0	x	x
N#Cc1c(C(F)(F)F)cc(-c2cccs2)nc1SCC(=O)O	0	6	9	0	x	x
O=C(CN1CCC(N2CCCCC2)CC1)NC(c1ccccc1)c1ccccc1	0	14	-6	0	x	x
C=CCNS(=O)(=O)c1cc(C(=O)Nc2ccc(OCC)cc2)ccc1F	5.7*	7	26	0	0	-1
CCOC(=O)c1c(C)oc(C)c1CNC(N)=O	-1	-6	-6	0	x	x
CC(=O)Nc1ccc(NC(=O)c2oc3cc(C)c(C)cc3c2C)cc1	23*	1	-10	0	0	0
COc1ccccc1C(=O)Nc1ccccc1NC(=O)CC1CCCC1	-1	3	-1	0	x	x
CN1CCN(Cc2ccc(-c3ccccc3Cl)o2)CC1CCO (stereo not drawn)	14*	-1	-12	0	0	4
CC(C)C(=O)Nc1ccc2c(c1)OCCO2	-1	10	-37	0	x	x
O=C(COc1cccc(Cl)c1Cl)c1ccc[nH]1	9.9*	0	-9	0	0	-12
COc1cc(-c2nc(-c3ccccc3)c(-c3cccs3)[nH]2)cc(OC)c1OC	5.0*	-5	-3	0	-1	-5
S=C1NC2(CCCCC2)N=C1c1ccccc1	8.1*	-7	-11	0	0	9
CC(C)(C)n1nc(Cc2cccc3ccccc23)c2c(N)ncnc21	1	-2	x	x	x	x
CCn1c(C(C)(C)C)nc2ccccc21	-1	13	5	0	x	x
CC1=C(C(=O)OCC2CCCO2)C(c2ccc([N+](=O)[O-])cc2)NC(=O)N1 (stereo not drawn)	0	-1	3	0	x	x
COc1ccc(CN2CCN(Cc3cc(OC)c4c(c3)OCO4)CC2)cc1OC	0	34	9	0	x	x
COc1ccc(NC2=C(C(C)=O)C(c3ccc(N(C)C)cc3)C(C(C)=O)C(C)(O)C2)cc1 (stereo not drawn)	13*	1	3	0	1	13
Cc1ccc2nc(C)c3c(c2c1)OC(CBr)C3 (stereo not drawn)	1	-7	11	0	x	x
CC(=O)c1ccc(NC(=O)NS(=O)(=O)c2ccc(C)cc2)cc1	5.4*	0	-6	0	0	7
COc1ccc(CCNC(=O)CCn2c(SCC(=O)Nc3cc(C)on3)nc3ccccc3c2=O)cc1OC	4.9*	8	3	0	-1	-17
CCOc1cc(/C=C2/C(=N)N3N=C(CC)SC3=NC2=O)cc(Cl)c1OCCOc1cc(C)ccc1C	8.4*	7	-9	0	0	-5
SMILES	GPR151 activ	MITF inh	TEAD-YAP block	FBW7 activator	GPR151 confirm	GPR119 ag
COc1ccc(NC(=O)C2=C(C)NC(=O)NC2c2cccc(Br)c2)cc1 (stereo not drawn)	1	22	-1	0	x	x
COc1ccc(-c2cc(C(=O)Nc3cccc(Cl)c3)c3ccccc3n2)cc1	0	-4	-2	0	x	x
COc1ccc(CCNC(=O)c2cccc(-c3csc4ccccc34)c2)cc1	3	-3	19	0	x	x
O=C(CCc1nnc(C2(c3ccc(Cl)cc3)CCC2)o1)NCc1cccnc1	4.9*	4	-1	0	-1	-9
CCCCC[C@H](O)/C=C/[C@H]1C=CC(=O)[C@H]1C/C=C\CCCC(=O)O	5.8*	2	x	x	1	9
O=C(NCc1ccncc1)c1ccc(OC2CCN(C3CCOCC3)CC2)cc1	0	-2	2	0	x	x
O=S(=O)(NCc1ccccc1)c1ccc(S(=O)(=O)NCc2ccncc2)cc1	3	5	29	0	x	x
O=C(N[C@H]1CCCCNC1=O)c1ccc(CN2CCC(c3ccccc3)CC2)[nH]c1=O	5.3*	-13	3	0	0	6
